Screening results from PubChem BioAssay.
Sampled rows, rich in hits. Any-hit rate of the full collection: about 19%.
DT40 TDP1 CPT = qHTS for Inhibitors of human tyrosyl-DNA phosphodiesterase 1 (TDP1): qHTS in cells in presence of CPT. hit rate 12% among 420,000. chicken DT40 Tdp1-/-;hTDP1 cells + 20 nM CPT, ATP luminescence, 48 h. Potency, µM (titrated, usually from 46.2 µM), for the others: at the highest dose activity change, negative = growth inhibition, actives largely listed as inhibitors. AID 686979, 2013; further: potency means the concentration at half of the fitted maximal effect; nearly all actives have a fitted effect of over 55% in size
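Chicken DT40 Tdp1-/- cells stably complemented with human TDP1 were seeded at 400 cells/well in medium containing 20 nM camptothecin, exposed to pin-transferred compounds, and grown at 37 °C for at least 48 hr. Viability was read as ATP luminescence.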
HT1080-NT tox = qHTS for induction of synthetic lethality in tumor cells producing 2HG: qHTS for the HT-1080-NT fibrosarcoma cell line. Potency, µM (titrated, usually from 46.1 µM), for the others: top-dose activity, negative = less viability, usual class: cytotoxic. hit rate 1.6% among 360,000. HT-1080-NT fibrosarcoma viability, CellTiter-Glo ATP luminescence, 48 h;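 further: NT is the 2HG producing partner of a matched IDH1 knockdown line; potency means the concentration at half of the fitted maximal effect; 0% = DMSO-treated cells and -100% = media-only wells without cells; nearly all actives have a fitted effect of over 55% in size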
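HT-1080-NT; 750 cells/well; 5% FBS RPMI; 48 h compound, 37 degrees C; CellTiter-Glo luminescence; curve fitting and curve-class assignment.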
IL-1B inflam inh = qHTS for Inhibitors of Inflammasome Signaling: IL-1-beta AlphaLISA Primary Screen. activity change, % at 57.5 µM. THP-1 LPS/ATP IL-1B secretion, AlphaLISA, 16 h; active compounds read low. AID 743279, 2014. hit rate 4.7% among 360,000; in the data active means activity change below about -50%; inconclusive means mostly about -30% to -49%
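THP-1 cells pretreated 1 hr with compounds (up to 57.5 uM final), then stimulated with LPS (250 ng/mL final) plus ATP (1.25 mM final); secreted IL-1B measured by AlphaLISA after 16 hr, decreased signal indicating inhibition.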
TDP1 cell noCPT = qHTS for Inhibitors of human tyrosyl-DNA phosphodiesterase 1 (TDP1): qHTS in cells in absence of CPT | DT40 Tdp1-/- hTDP1 cells, no CPT, ATP luminescence, 48 h | Potency, µM (doses to about 46.2 µM), for inactives: top-dose activity change, negative = growth inhibition, hits mostly inhibitors | hit rate 15% among 420,000 | AID 686978, 2013; further: potency means the concentration at half of the fitted maximal effect; nearly all actives have a fitted effect of over 55% in size
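Cells were dispensed at 400 per well, compounds added by pin tool, plates incubated ≥48 hr at 37 °C, then CellTiter-Glo added for 30 min at room temperature before luminescence reading. Line: DT40 Tdp1-/- complemented with hTDP1; camptothecin omitted.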
HT1080 IDH1KD tx = qHTS for induction of synthetic lethality in tumor cells producing 2HG: qHTS for the HT-1080-IDH1KD cell line. hit rate 2% among 360,000. AID 686971, 2013. HT-1080 IDH1 knockdown viability, ATP luminescence, 48 h. Potency, µM (series often up to 46.1 µM), without a hit: at the highest dose activity, negative = toxicity, hits mostly cytotoxic;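 further: potency means the concentration at half of the fitted maximal effect; 0% = DMSO wells and -100% = cell-free medium wells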
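IDH1KD HT-1080 cells, 750/well, RPMI + 5% FBS; compound pinned after 2 h settling; 48 h, 37 °C; CellTiter-Glo luminescence; % activity normalised to DMSO and no-cell wells; curves fitted, classed by r2 and efficacy.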
Starred values were filed as active, the others as inactive; ? = inconclusive; / = not tested or not shown; [ ] = dose if it differs, or a comment. Unless noted, the call rests on the fitted dose curve; in most records, active means well fitted curve in the direction sought with a large enough effect; inconclusive means small, poorly fitted or top-dose-only effect, or another doubt; inactive means no such curve, though single readings can be large; an effect the other way counts as inactive or inconclusive. Unless noted, on the % scale 0 is the no-effect control and ±100 the full control effect.

SMILES	DT40 TDP1 CPT	HT1080-NT tox	IL-1B inflam inh	TDP1 cell noCPT	HT1080 IDH1KD tx
CCC(CC)C(=O)Nc1cccc(-c2nc3ccccc3s2)c1	21µM*	/	/	?	/
C/C(=N\NC(=O)c1ccc(Cl)c(Cl)c1)c1cccc(NC(=O)C(C)C)c1	-8%	-6%	0	-23%	-1%
Cc1cccc(OCCn2nc(C(=O)O)c3ccccc3c2=O)c1	-18%	-7%	15	-28%	-2%
Cc1ccc2cc(NC(=O)C3(C)CCN3CC(C)C)ccc2n1 (centres undefined)	-16%	?	0	-24%	?
O=C(Nc1cc(C(F)(F)F)ccc1N1CCOCC1)C1Cc2ccccc2CN1C(=O)c1ccco1 (centres undefined)	16µM*	-8%	27	?	-9%
O=[N+]([O-])c1ccccc1CNC1CCCc2ccccc21 (centres undefined)	3%	3%	-30	?	-4%
CCCNC(=O)c1cc(C2CCCCN2C(=O)c2cc(C(C)(C)C)nn2C)on1 (centres undefined)	21µM*	0%	19	18µM*	2%
Cc1cc(C)c2nc(C)cc(Nc3ccc(C(=O)N(C)C)cc3)c2c1	18%	-1%	12	-10%	1%
CC(C)n1nccc1N(Cc1ccc(Cl)cc1)S(=O)(=O)c1ccccc1	-29%	-23%	-71*	?	-22%
CCOc1ccccc1N(CC(=O)Nc1ccc(OC)cc1)S(=O)(=O)c1ccccc1	?	-3%	10	?	-2%
CCOc1ccc(S(=O)(=O)N(CC)CC(=O)NCc2cccnc2)cc1	-5%	20%	22	-9%	8%
CC(C)(C)C(=O)NC(=S)Nc1ccc(Cc2ccncc2)cc1	?	-22%	-65*	?	-27%
CCOC(=O)c1ccc(S(=O)(=O)N2CCC(C(=O)N3CCN(c4ccccc4OC)CC3)CC2)cc1	?	?	-85*	-80%	?
COc1ccc(NC(=O)c2ccccc2NC(=O)CN2CCCCCC2)cc1	?	0%[9.24 µM]	-12	-26%	-1%
Cc1cc(C)cc(NC(=O)CC23CC4CC(C2)CC(n2nnc(C)n2)(C4)C3)c1	?	4%	-75*	-13%	-4%
CCOC(=O)c1ccc2c(c1)nc(C1CCN(S(=O)(=O)c3cccs3)CC1)n2CC	15µM*	?	-79*	?	?
CCC1=Nc2cc(C(=O)NC(C)c3ccccc3)ccc2Sc2ccc(Cl)cc21 (centres undefined)	16µM*	/	/	?	/
CC(C)C(=O)Nc1ccc(S(=O)(=O)N2CCC(c3nc4ccccc4[nH]3)CC2)cc1	?	-16%	-23	21µM*	-19%
COc1ccc(OCC(=O)Nc2ccc(OC)c(S(=O)(=O)N3CCCCC3)c2)cc1	15µM*	-18%	2	12µM*	?
COc1ccc(NC(=O)C2=NN(c3ccccc3)C(=O)CC2)cn1	?	-5%	-1	-21%	8%
O=C(CN1C(=O)NC2(CCCCCC2)C1=O)N1CCCCC1	-27%	4%	-5	7%	0%
CCN(c1ccccc1)S(=O)(=O)c1ccc(C(=O)N2CC(C)CC(C)C2)cc1 (centres undefined)	?	10%	8	?	14%
CCCCCc1c(CC)ncn1CCc1ccccc1OC	4.6µM*	26µM*	?	2.9µM*	?
CCOC(=O)c1sc(=S)n(CC)c1NC(=O)c1ccccc1	-2%	2%	/	-27%	11%
COc1ccc(S(=O)(=O)N2CCN(C(=O)CN3C(=O)NC(C)(c4ccc5ccccc5c4)C3=O)CC2)cc1 (centres undefined)	?	-8%	-16	23µM*	-10%
SMILES	DT40 TDP1 CPT	HT1080-NT tox	IL-1B inflam inh	TDP1 cell noCPT	HT1080 IDH1KD tx
CCOc1cccc(C(=O)Nc2cccc(-c3nnc(-c4ccc(C)cc4)o3)c2)c1	18µM*	-8%	0	?	-2%
Cc1c(C)n(CC(O)CSc2ccccc2)c2ccccc12 (centres undefined)	?	-30%	?	?	?
Cc1ccc(N/N=C/c2ccc(N3CCOCC3)cc2)cc1C	23µM*	-3%	-11	?	4%
O=C1Nc2ccccc2/C1=C/C(=O)c1cccs1	6.5µM*	?	-119*	8.2µM*	?
CC1CCCC(NC(=O)CCNC(=O)c2ccc(Br)cc2)C1C (centres undefined)	-19%	8%	-6	-12%	12%
O=C1/C(=C/c2ccccn2)COc2ccccc21	2.1µM*	-21%	9	4.6µM*	-14%
O=[N+]([O-])c1ccc(/C=N/Nc2nc(N3CCCCC3)nc(N3CCCCC3)n2)o1	?	-9%	-26	18µM*	2%
COc1cccc(N/C(SCc2cccc([N+](=O)[O-])c2)=C(/C#N)C(N)=O)c1	?	?	-102*	?	16µM*
COc1ccc(CNC(=O)CSc2nc(-c3ccc(OC)cc3)cc(C(F)(F)F)n2)cc1	-20%	/	/	-17%	/
COc1ccc(-c2nc3scc(CCNC(=O)Cc4ccc(F)cc4)n3n2)cc1	?	/	/	26µM*	/
C/C(=N\NC(=O)c1cccs1)c1ccncc1	0%	5%	10	14%	-2%
O=C(O)C1CCCC[C@H]1C(=O)Nc1ncc([N+](=O)[O-])s1 (some centres undefined)	1%	1%	37	0%	2%
c1ccc(-c2nnc(-c3ccccn3)nc2NC2CCCCC2)cc1	6.5µM*	?	85	5.8µM*	?
CCNC(=O)c1ccccc1SCC(=O)Nc1ccc(F)cc1	16µM*	12%	-8	?	14%
CCOc1ccccc1NC(=O)CCCc1nc2ccccc2c(=O)[nH]1	-16%	1%	13	?	?
Cc1cc(Nc2cccc(F)c2)n2nc(-c3ccco3)nc2n1	18µM*	/	/	?	/
COc1ccc(-c2[nH]c(-c3ccccc3)nc2SCC(=O)Nc2ccc3c(c2)OCCO3)cc1	13µM*	/	/	16µM*	/
O=C(c1ccc(=O)n(Cc2ccc(Cl)c(Cl)c2)c1)N1CCOCC1	-4%	3%	-17	9%	3%
